Rows were chosen to be rich in hits. Some 1.5% of all compounds tested hit in one or more screens of this group.
Myeloid diff MLP – induction of myeloid progenitor differentiation, primary screen, cell-based, flow cytometry, MLPCN library | 360,000 compounds, 1% hits | calls only at 10 µM | AID 624256, 2012 | ER-HoxA9 myeloid progenitors, lysozyme-GFP differentiation;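 active means normalized GFP-positive differentiation at or above the plate's own cutoff, the solvent-only control mean plus 3 SD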;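 further: cells exposed to compound for four days before flow analysis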
TLR9-MyD88 inh – inhibitors of TLR9-MyD88 association in cells, primary screen, cell-based, CHO, BLA complementation, fluorescence; Toll-like receptor 9 (Homo sapiens) + Myeloid differentiation primary response protein …; 340,000 compounds, 0.21% hits; CCF4 FRET ratio; inhibition, % at 4.98 µM;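 active means inhibition above the mean over all tested compounds plus 3 SD, cut at about 21% in these data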;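 further: 0% = DMSO only wells and 100% = clavulanate BLA inhibitor control wells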
TLR4 MyD88 comp – inhibitors of TLR4-MyD88 association in cells, primary screen, cell-based, HeLa CL3-4, BLA complementation, FRET ratio | inhibition, % at 8.4 µM | 200,000 compounds, 0.18% hits | AID 861, 2007 | Toll-like receptor 4 (Homo sapiens) + Myeloid differentiation primary response protein … | HeLa CL3-4 TLR4/MyD88 BLA complementation; in the data active means inhibition above about 25%;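 further: 0% = vehicle and 100% = reference inhibitor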
NOD2-RIPK2 inh – NOD2-RIPK2 binding disruptors in cells, primary screen, fluorescence, CHO cells, BLA complementation. 360,000 compounds, 0.38% hits. CCF4 ratio. inhibition, % at 4.98 µM. AID 624267, 2012; in the data active means inhibition above about 21%;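 further: 0% = vehicle only and 100% = reference blocker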
Target sequence (O43353 whole entry, looked up): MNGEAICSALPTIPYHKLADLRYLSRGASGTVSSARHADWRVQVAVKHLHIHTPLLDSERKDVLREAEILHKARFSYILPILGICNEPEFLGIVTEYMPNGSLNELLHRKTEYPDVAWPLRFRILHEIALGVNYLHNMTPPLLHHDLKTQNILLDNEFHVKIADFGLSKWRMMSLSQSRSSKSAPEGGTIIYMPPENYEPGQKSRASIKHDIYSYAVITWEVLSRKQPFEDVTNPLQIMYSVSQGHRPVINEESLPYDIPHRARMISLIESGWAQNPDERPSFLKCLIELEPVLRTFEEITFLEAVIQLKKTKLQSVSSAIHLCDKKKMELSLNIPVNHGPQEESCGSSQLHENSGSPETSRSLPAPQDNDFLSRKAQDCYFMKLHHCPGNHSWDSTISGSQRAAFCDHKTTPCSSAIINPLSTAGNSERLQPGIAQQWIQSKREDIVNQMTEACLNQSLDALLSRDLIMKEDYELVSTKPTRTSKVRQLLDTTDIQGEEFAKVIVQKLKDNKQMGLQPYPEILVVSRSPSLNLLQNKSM
Myeloid diff CP1 – inducers of myeloid progenitor differentiation, confirmation, cell-based, GFP/Mac1 flow cytometry, cherry pick 01; shares compounds with Myeloid diff MLP; ER-HoxA9 myeloid progenitors, GFP/Mac1 double-positive flow; calls only; 2,300 compounds, 2% hits;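 active means share of green or green-and-red cells above 9 and 9% in run 1 or 4 and 3% in run 2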
GFP autofluor – flagged as fluorescent in myeloid differentiation counter-screen. shares compounds with Myeloid diff MLP. ER-HoxA9 myeloid progenitors, no estrogen, GFP autofluorescence flow cytometry; vehicle wells 0%, positive control 100%. fluorescence response, % (concentration not given with the values). 2,300 compounds, 7.4% hits. AID 651707;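 active means over 5% cells positive for green fluorescent reporter, or over 2% positive for both it and APC stain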;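 further: range taken on the double positive population between DMSO and positive control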
* marks the source's active call; other numbers are inactive results; i = inactive; ? = inconclusive; / = not tested or not shown; + = active, no number.

SMILES	Myeloid diff MLP	TLR9-MyD88 inh	TLR4 MyD88 comp	NOD2-RIPK2 inh	Myeloid diff CP1	GFP autofluor
Cc1nc(-c2ccccc2)sc1-c1nc(-c2cccs2)ncc1S(=O)(=O)c1ccccc1	/	/	15.0	/	/	/
CC1CCCN(CCCNC(=O)c2ccc3c(c2)N(Cc2cccc(Cl)c2)C(=O)c2ccccc2S3=O)C1 (stereo not given)	i	-8.0	/	7.5	i	1.2
COc1ccc(Cl)cc1NC(=S)N(Cc1ccccc1C)CC1CCC(C(=O)O)CC1 (stereo not given)	i	1.2	-0.8	11.2	i	0.7
Cc1cccc(CC(=O)NCCS(=O)(=O)N2CCN(c3ccccc3)CC2)c1	i	6.6	/	-6.7	/	/
COc1ccc(S(=O)(=O)N2CCCCC2c2cc(C(=O)NCc3ccccc3)no2)cc1 (stereo not given)	i	/	/	-2.2	/	/
COc1ccccc1N1C(=O)c2cccc3c(Cl)ccc(c23)C1=O	i	-0.9	/	5.2	i	0.0
COc1ccc(Cn2nnnc2CN2CCc3ccccc32)cc1	+	-4.8	-5.2	-11.1	i	3.2
COc1cc(CN2CCN(Cc3ccc4cc(F)ccc4n3)CC2CCO)cc(OC)c1 (stereo not given)	i	-4.9	/	-8.9	i	0.0
O=C(Nc1ncc(S(=O)(=O)c2ccc([N+](=O)[O-])cc2)s1)c1ccccc1F	+	-4.4	/	-14.0	i	0.6
O=C1CCC/C(=N/NC(=O)c2ccc(NS(=O)(=O)c3cccs3)cc2)C1	i	0.9	4.4	8.9	i	0.2
O=C(CNC(=O)c1ccc2c(c1)OCO2)N/N=C/c1cccc([N+](=O)[O-])c1	i	-6.7	-4.4	-8.6	/	/
O=S(=O)(NCC[C@@H]1CC[C@H](NS(=O)(=O)c2cccc(F)c2)[C@@H](CO)O1)c1cccc(F)c1	i	/	/	9.4	/	/
CCOc1ccc(NC2=CC(=O)C(=O)c3ccccc32)cc1	?	-2.3	/	-0.9	/	/
OC1(c2ccccc2F)CCN(Cc2nnnn2Cc2ccc(F)cc2)CC1	+	9.5	5.6	-4.8	i	0.0
O=C(NCc1ccncc1)[C@@H]1CCCN1C(=O)[C@H]1CCCN1C(=O)c1ccccc1	i	/	/	2.0	/	/
Oc1cccc(-c2nc3ccccc3s2)c1	i	-17.4	-3.4	-3.4	/	/
O=C(O)c1ccc(-c2sc(Nc3ccccc3)n[n+]2-c2ccc(F)cc2)cc1	i	2.4	/	0.7	/	/
COC(=O)[C@]12CCCCC=C1N(CCC1=CCCCC1)C(=O)[C@H](CC(=O)N1CCCCC1)C2	i	/	/	10.3	/	/
CCCCN(C=O)c1c(CC)nc2c(OCc3ccc(C(F)(F)F)cc3)cccn12	i	/	/	14.0	/	/
CN(C)Cc1csc(NC(=O)Nc2ccccc2C(C)(C)C)n1	i	/	/	4.1	/	/
C=CCNC(=S)/N=c1/ccccn1CC	i	-2.0	/	-2.7	i	3.8
COc1ccc(C(=O)C(=O)N2CCN(c3ccccc3F)CC2)cc1	i	/	/	-4.7	/	/
COCCCn1c(SCC(=O)OC2CCCCC2)nnc1-c1cccs1	i	6.3	6.0	0.4	i	0.0
COc1ccc(OCCN2CCC(C(=O)NC(c3ccc(Cl)cc3)c3ncccc3C)CC2)cc1 (stereo not given)	i	/	/	-5.2	/	/
COc1ccccc1N1C(=O)S/C(=C\c2ccc(C)s2)C1=O	i	-4.3	/	1.5	i	2.3
SMILES	Myeloid diff MLP	TLR9-MyD88 inh	TLR4 MyD88 comp	NOD2-RIPK2 inh	Myeloid diff CP1	GFP autofluor
CCc1nc2ccc(C(=O)Nc3cc(-c4ccccc4)ccc3OC)cn2c1N(C)Cc1nccs1	+	/	/	-8.8	i	0.0
O=C(CCn1c(=O)sc2ccccc21)NC1=NCCS1	i	3.9	-7.9	-10.0	i	0.0
Cn1c(=O)c2c(SCC(=O)c3ccccc3)nc(C3CC3)nc2n(C)c1=O	i	-4.8	-10.4	-2.0	i	0.0
CN1CCc2c(sc(/N=C/c3c[nH]c4ccccc34)c2C#N)C1	+	/	/	-6.2	i	16.2*
Fc1cccc(Cc2c(-c3ccco3)nc3c4ccccc4ccn23)c1	i	/	/	3.8	/	/
COc1ccccc1-c1cc(C(=O)NC2CCN(C)CC2)c2ccc(Cl)c(C)c2n1	+	7.2	/	10.4	i	0.0
O=C(Nc1cccc(S(=O)(=O)N2CCCCCC2)c1)C1CCC1	i	-3.3	/	-5.0	i	0.0
Cc1cc(C)n2nc3nc4c(cc3c2n1)CCCC4	i	-14.0	-8.2	3.2	i	0.0
CCCC[C@@H]1Cc2[nH][nH]c(=O)c2[C@H](c2ccc(C(C)C)cc2)O1	i	/	/	-4.2	/	/
Brc1ccc2nc(C3CCCCC3)c(CC3CCCCC3)n2c1	i	/	/	-2.2	/	/
COc1ccc(NC(=O)C[C@H]2C(=O)N(c3ccc(Br)cc3)C[C@@H]2CSC)cc1	i	6.7	/	2.7	i	1.1
O=C(NCC(=O)N1CC=C(c2ccccc2)CC1)c1ccc(OC(F)F)cc1	i	6.5	/	6.4	i	1.4
O=C(Nc1ccccc1)c1cccc(C(F)(F)F)c1	i	-4.6	7.0	-15.2	/	/
COc1ccc(Cc2c(-c3ccc(Cl)cc3)nc3cc(C)c(Br)c(C)n23)c(C)c1	i	/	/	-7.2	/	/
CCc1nc2ccc(C(=O)N3CCN(c4ccccc4)CC3)cn2c1N(CCC(C)C)CCN(C)C	i	/	/	8.3	/	/
CCc1ccc(CNCc2ccc(OCC(O)CN(C)Cc3ccccc3)cc2)nc1 (stereo not given)	+	-6.9	-12.3	-12.0	i	1.1
CCOC(=O)N1CCC(NC(=O)CCS(=O)(=O)c2ccc3c(c2)CCN3C(C)=O)CC1	i	-4.7	6.8	-11.3	/	/
c1ccc(-c2ccc3nncn3c2)cc1	i	/	/	-0.6	/	/
NC(=O)CCC(NS(=O)(=O)c1ccc(Cl)cc1)C(=O)NCC1CCCCC1 (stereo not given)	i	1.1	/	2.8	i	0.0
NC(Cc1ccc(F)cc1)c1csc(Nc2ccc(C(=O)c3ccccc3)cc2)n1 (stereo not given)	i	/	/	9.6	/	/
COc1ccc(CCNC2CC(=O)N(CCc3ccc(OC)c(OC)c3)C2=O)cc1OC (stereo not given)	i	-0.3	10.8	5.2	/	/
Cc1cc(C(=O)OCC(=O)c2ccc3c(c2)OCCO3)c(C)o1	i	6.2	5.1	-4.8	/	/
O=C(NCC(c1cccs1)N1CCOCC1)c1ccc(OCc2ccccc2)cc1 (stereo not given)	+	-7.9	/	7.2	i	0.0
Cc1cccc(-c2nnc(-c3cccc(NC(=O)Cc4cccs4)c3)o2)c1	i	8.8	-14.9	8.9	i	0.5
COc1ccc(-c2sc(Nc3ccccc3)n[n+]2-c2ccc(F)cc2)cc1Br	i	-3.2	/	-18.1	/	/

Screens deposited in PubChem BioAssay by several laboratories.
